A350 fluor = qHTS Assay for Spectroscopic Profiling in A350 Spectral Region | Compound autofluorescence, 340/450 nm, Alexa 350 dye-equivalents; stronger effect = higher value | max dye-equivalent concentration, M | hit rate 11% among 59,000; in the data active means max dye-equivalent concentration above about 10 nM; inconclusive means mostly about 1.1 nM to 9.6 nM
HADH2 inh = qHTS Assay for Inhibitors of HADH2 (Hydroxyacyl-Coenzyme A Dehydrogenase, Type II). 3-hydroxyacyl-CoA dehydrogenase type-2 (Homo sapiens), Q99714. Potency, µM (highest dose often 57.1 µM), for the others: top-dose activity change, negative = inhibition, hits mostly inhibitors. recombinant HADH2, NADH fluorescence, beta-hydroxybutyryl-CoA. hit rate 3.4% among 73,000; further: potency means the concentration at half of the fitted maximal effect; on the % scale 0 is the no-effect control and ±100 the full control effect; nearly all actives have a fitted effect of over 60% in size
Target sequence (Q99714 whole entry, looked up, one chain of several): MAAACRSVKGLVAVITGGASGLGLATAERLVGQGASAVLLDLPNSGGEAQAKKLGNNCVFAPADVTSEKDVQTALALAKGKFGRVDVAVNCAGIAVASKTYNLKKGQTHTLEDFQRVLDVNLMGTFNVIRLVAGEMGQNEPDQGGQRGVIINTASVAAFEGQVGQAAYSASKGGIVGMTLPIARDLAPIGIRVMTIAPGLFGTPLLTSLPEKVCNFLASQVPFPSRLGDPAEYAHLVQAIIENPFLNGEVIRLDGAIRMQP
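Buffer 100 mM Tris-HCl pH 9.0/0.01% Tween-20; HADH2 20 nM; NAD+ 1 mM; beta-hydroxybutyryl-CoA 90 uM (all final). 15 min cpd preincubation, RT.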
AID923 = qHTS Assay for Allosteric/Competitive Inhibitors of Caspase-1: Spectroscopic Profiling in AFC Spectral Region; AID 923, 2007; Potency, µM (highest dose often 57.5 µM), for inactives: top-dose fluorescence increase, actives largely listed as activators; compound fluorescence, AFC spectral region (405/520 nm); hit rate 1.1% among 75,000; further: potency means the concentration at half of the fitted maximal effect; 0% is about no effect
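Baseline compound fluorescence (AFC region, 405 nm ex/520 nm em) taken from the intercept of kinetic reads with 50 nM caspase-1 and 5 uM Ac-WEHD-AFC; normalized to an on-plate AFC standard curve; compounds titrated up to 57 uM.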
CRE Fsk mod = Cell signaling CRE-BLA (Fsk stim). CHO CRE-bla reporter (cAMP response element driving beta-lactamase), forskolin EC10, beta-lactamase ratio. Potency, µM (top dose mostly 38.2 µM), without a hit: top-dose activity change, negative = inhibition, actives largely listed as activators. hit rate 2.5% among 71,000; active means well fitted activation curve with a large enough effect in the signal ratio, with a control signal flat, not every such curve was filed as active; inconclusive means small, poorly fitted or top-dose-only effect, or effect the other way, or a change in a side signal; the % refers to the signal ratio; further: potency means the concentration at half of the fitted maximal effect; % of control where 0% means no effect
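AC50 values, positive or negative, reflect shifts in EC10 NKH 477-induced CRE-bla reporter activity in CHO cells. Incubation lasted 3 h at 37 °C before CCF4 substrate (2 h, room temperature) and ratiometric 460/530 nm reading.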
4-MU autofl = qHTS Assay for Spectroscopic Profiling in 4-MU Spectral Region | compound autofluorescence, 340/450 nm, 4-MU equivalents; stronger effect = higher value | max dye-equivalent concentration, M | hit rate 11% among 59,000; in the data active means max dye-equivalent concentration above about 10 nM; inconclusive means mostly about 1.1 nM to 9.6 nM
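Compounds in 100 mM Tris, pH 8.0, incubated 15 min at room temperature, then fluorescence read at 340 nm excitation/450 nm emission. Signal converted to 4-MU dye-equivalent concentration using an on-plate six-point 4-MU standard curve.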
HSD17B inh = qHTS Assay for Inhibitors of HSD17B4, hydroxysteroid (17-beta) dehydrogenase 4. Potency, µM (titrated, usually from 57.1 µM), for inactives: top-dose activity change, negative = inhibition, usual class: inhibitors. AID 893, 2007. hit rate 7.6% among 75,000. recombinant HSD17B10, NADH fluorescence kinetic. 3-hydroxyacyl-CoA dehydrogenase type-2 (Homo sapiens), Q99714;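 further: the protocol describes HADH2 (HSD17B10) and not the HSD17B4 of the title; potency means the concentration at half of the fitted maximal effect; on the % scale 0 is the no-effect control and ±100 the full control effect; nearly all actives have a fitted effect of over 70% in size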
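His-tagged E. coli-expressed HADH2 at 20 nM in 100 mM Tris-HCl pH 9.0 with 0.01 % Tween-20, preincubated 15 min with compound at room temperature. Reaction with 1 mM NAD+ and 90 uM beta-hydroxybutyryl coenzyme A; NADH fluorescence (360/450 nm) read kinetically over 4 min, last minus first point.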
Numbers without * were called inactive; [ ] = remark or other dose. A selection: hits, their analogues and other compounds. The true share with any hit is near 14%. Unless noted, the call rests on the fitted dose curve; in most records, active means well fitted curve in the direction sought with a large enough effect; inconclusive means small, poorly fitted or top-dose-only effect, or another doubt; inactive means no such curve, though single readings can be large; an effect the other way counts as inactive or inconclusive.

What do the screens show for `COC(=O)[C@](C)(N)Cc1ccc(O)cc1`?
A350 fluor: inactive; HADH2 inh: 12%; AID923: -1%; CRE Fsk mod: 0%; 4-MU autofl: inactive; HSD17B inh: 25µM*

What do the screens show for `Cc1ccc(C(C(=O)NC2CCCC2)N(Cc2cccnc2)C(=O)c2snc(C(N)=O)c2N)o1` (stereo not drawn)?
A350 fluor: 3.6e-07M*; HADH2 inh: -11%; AID923: 1%; CRE Fsk mod: -7%; 4-MU autofl: 2.3e-07M*; HSD17B inh: 25µM*

Results for CCN(CC)CCCCNC(=O)c1ccc(Cc2nc3ccccc3[nH]2)cc1 ?
HADH2 inh: -7%; AID923: 0%; HSD17B inh: 4%

How did Cc1c(C)c2ccc(OCC(=O)N(C)C)c(C)c2oc1=O do in these assays?
A350 fluor: 1.8e-08M*; HADH2 inh: 25µM*; AID923: -2%; CRE Fsk mod: inconclusive; 4-MU autofl: 1.8e-08M*; HSD17B inh: 32µM*

How did Cc1c(OCC(=O)OC(C)C)ccc2c3c(c(=O)oc12)CCC3 do in these assays?
A350 fluor: inconclusive; HADH2 inh: 18%; AID923: -1%; CRE Fsk mod: -26%; 4-MU autofl: inconclusive

What do the screens show for `C(=C\c1ccccc1)/CN1CCN(c2ncnc3c2oc2ccccc23)CC1`?
A350 fluor: 2e-08M*; HADH2 inh: 1%; AID923: 1%; CRE Fsk mod: inconclusive; 4-MU autofl: 1.8e-08M*; HSD17B inh: inconclusive

What do the screens show for `O=C1OCc2cc(NC(=O)C3COc4ccccc4O3)ccc21` (stereo not drawn)?
HADH2 inh: 8%; AID923: 0%; CRE Fsk mod: -2%; HSD17B inh: 0%

How did CC1(C)OC2CC3C4CC(F)C5=CC(=O)C=CC5(C)C4C(O)CC3(C)[C@]2(C(=O)CO)O1 (stereo partly drawn) do in these assays?
AID923: -3%; HSD17B inh: inconclusive

How did O=C(OCc1nnc(-c2ccccc2)o1)c1ccc(S(=O)(=O)NCc2ccco2)cc1 do in these assays?
A350 fluor: inactive; HADH2 inh: 19%; AID923: 0%; CRE Fsk mod: 10%; 4-MU autofl: inactive; HSD17B inh: -25%

What do the screens show for `O=C(O)c1ccc(OC(F)(F)C(F)C(F)(F)F)cc1` (stereo not drawn)?
A350 fluor: 3.2e-07M*; AID923: 0%; CRE Fsk mod: -11%; 4-MU autofl: 2.9e-07M*; HSD17B inh: inconclusive

Results for CN(C)S(=O)(=O)c1ccc(C(=O)Nc2ccnn2C2CCCCC2)cc1 ?
A350 fluor: 1.9e-08M*; HADH2 inh: 8%; AID923: 4%; CRE Fsk mod: -4%; 4-MU autofl: 1.9e-08M*; HSD17B inh: -2%

What do the screens show for `CCc1c(C)c2ccc(OCC(=O)OC(C)C)c(C)c2oc1=O`?
A350 fluor: inconclusive; HADH2 inh: 25µM*; AID923: -2%; CRE Fsk mod: 23%; 4-MU autofl: inactive; HSD17B inh: 32µM*

How did NC(=NCc1ccccc1)NC(=O)c1nc(Cl)c(N)nc1N do in these assays?
A350 fluor: 8.5e-07M*; HADH2 inh: 32µM*; AID923: 2%; CRE Fsk mod: inconclusive; 4-MU autofl: 9.3e-07M*; HSD17B inh: 16µM*

What do the screens show for `COc1ccc(NC(=O)CSc2nc3ccccc3c(=O)n2-c2ccc3c(c2)OCO3)c(OC)c1`?
A350 fluor: inactive; HADH2 inh: 11%; AID923: 1%; CRE Fsk mod: 4µM*; 4-MU autofl: inactive; HSD17B inh: -3%

How did Cc1cnc(CNc2ncncc2-c2c(C)noc2C)cn1 do in these assays?
A350 fluor: inactive; HADH2 inh: inconclusive; AID923: 2%; CRE Fsk mod: inconclusive; 4-MU autofl: inactive; HSD17B inh: -1%

How did CC(=O)COc1ccc2c3c(c(=O)oc2c1C)CCCCC3 do in these assays?
A350 fluor: 8e-08M*; HADH2 inh: 13µM*; AID923: 0%; CRE Fsk mod: 2µM*; 4-MU autofl: 7e-08M*; HSD17B inh: 13µM*

What do the screens show for `CC(=O)Nc1ccc(-c2nc3c(C)cccc3[nH]2)cc1`?
A350 fluor: inactive; HADH2 inh: 32µM*; AID923: 0%; CRE Fsk mod: inconclusive; 4-MU autofl: inactive; HSD17B inh: 32µM*

How did CC(=O)C1CCC2C3CC(C)C4=CC(=O)CC[C@@]4(C)C3C(O)C[C@@]12C (stereo partly drawn) do in these assays?
AID923: 2%; HSD17B inh: 3%

Results for CCCCCCN(C(=O)CCCCCN1C(=O)NC(C2CC2)C(C(=O)OCc2ccccc2)=C1C)C(C(=O)NCCCC)c1ccc(OCC(=O)OC)c(C(=O)OC)c1 (stereo not drawn) ?
HADH2 inh: 10%; AID923: 4%; CRE Fsk mod: 14%; HSD17B inh: -11%

Results for CCNc1nnc(-c2ccc(C)cc2)o1 ?
A350 fluor: inactive; HADH2 inh: -13%; AID923: -1%; CRE Fsk mod: -3%; 4-MU autofl: inactive; HSD17B inh: 32µM*

What do the screens show for `COc1ccc2cc(CN(CC3COCCO3)S(=O)(=O)c3ccc(Cl)cc3)c(=O)[nH]c2c1` (stereo not drawn)?
A350 fluor: inconclusive; HADH2 inh: 380%; AID923: 0%; CRE Fsk mod: 1%; 4-MU autofl: inactive; HSD17B inh: inconclusive

What do the screens show for `O=C(N/N=C\c1ccc2c(c1)CCC2)c1ccccc1O`?
A350 fluor: inconclusive; HADH2 inh: -6%[11.4 µM]; AID923: 4%[11.5 µM]; CRE Fsk mod: -5%[7.6 µM]; 4-MU autofl: inactive; HSD17B inh: 1%[11.4 µM]

How did CCOc1cccc2cc(-c3cn4cc(C)ccc4n3)c(=O)oc12 do in these assays?
A350 fluor: 5.5e-08M*; HADH2 inh: 14%; AID923: 4%; CRE Fsk mod: 1µM*; 4-MU autofl: 5.2e-08M*; HSD17B inh: inconclusive

How did c1ccc2c(c1)OCC(c1nnc3n1-c1ccccc1SC3)O2 (stereo not drawn) do in these assays?
A350 fluor: inactive; HADH2 inh: 11%; AID923: -1%; CRE Fsk mod: -1%; 4-MU autofl: inactive; HSD17B inh: -1%

Results for ClC(=Nc1cccc2ccccc12)N(c1ccccc1)c1ccccc1 ?
A350 fluor: inactive; HADH2 inh: -5%[11.4 µM]; AID923: 6%[11.5 µM]; CRE Fsk mod: 8%[7.6 µM]; 4-MU autofl: inactive; HSD17B inh: -3%[11.4 µM]

Results for CCOC(=O)N1CCN(CC(=O)Nc2c(C(=O)OC)[nH]c3cccc(Cl)c23)CC1 ?
A350 fluor: inactive; HADH2 inh: 27%; AID923: -1%; CRE Fsk mod: inconclusive; 4-MU autofl: inactive; HSD17B inh: 25µM*

What do the screens show for `COCCCn1c(SCC(=O)n2c(C)c(C)c3ccccc32)nnc1-c1ccoc1C`?
A350 fluor: inconclusive; HADH2 inh: 1%; AID923: 6%; CRE Fsk mod: -2%; 4-MU autofl: inconclusive; HSD17B inh: inconclusive

Screening results as filed in PubChem BioAssay.
